Experimental data as given in PubChem BioAssay (NCI).
“And” between values parts separate entries of the source, which are not always exact repeats. Equal entries are not always repeated. About 79,000 compounds went through this panel and 15% of them were active in at least one assay; those are over-represented in the sample as a whole. Cut-off read from the data, not from the text of the source: active = growth inhibition above about 70%; inactive = the rest. Where a SMILES comes first, the peptide text is derived from it. [ ]: non-standard residue; d: D form. ξ: configuration not given here. ξF = NC(Cc1ccccc1)C(=O)O

How the values were obtained:
[1] = NCI Yeast Anticancer Drug Screen. Data for the rad50 strain (AID 155);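 note: 0% = growth of vehicle-only cultures of the same strain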; conditions: S. cerevisiae rad50 strain growth inhibition; at 50.0 µM; active compounds read high
In short: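 Cells are treated with compound, grown, and their growth is then scored against vehicle-only cultures of the same repair-deficient yeast strain.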

[2] = NCI Yeast Anticancer Drug Screen. Data for the mec2-1 strain (AID 157); conditions: S. cerevisiae mec2-1 strain, at 50.0 µM, active compounds read high
In short: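 Yeast mec2-1 mutant treated with compound. Readout: growth inhibition vs vehicle controls.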

[3] = NCI Yeast Anticancer Drug Screen. Data for the sgs1 mgt1 strain (AID 161);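 note: 0% = growth of cultures given vehicle only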; conditions: S. cerevisiae sgs1 mgt1 strain, at 50.0 µM, active compounds read high
In short: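 Inhibition of yeast growth, normalised to vehicle-treated controls, is reported for a strain bearing genetic alterations in DNA damage repair.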

[4] = NCI Yeast Anticancer Drug Screen. Data for the cln2 rad14 strain (AID 165);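 note: 0% = growth equal to vehicle treated cultures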; conditions: S. cerevisiae cln2 rad14 strain, at 50.0 µM, active compounds read high
In short: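 cln2 rad14 yeast strain; compound exposure; growth inhibition read vs vehicle controls.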

[5] = NCI Yeast Anticancer Drug Screen. Data for the bub3 strain (AID 167); conditions: S. cerevisiae bub3 mutant strain, at 50.0 µM, active compounds read high
In short: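 Part of a panel of yeast mutants defective in DNA damage repair or cell cycle regulation. Each strain is grown with compound, and inhibition is calculated relative to solvent-treated cultures.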

[6] = NCI Yeast Anticancer Drug Screen. Data for the mlh1 rad18 strain (AID 175); conditions: S. cerevisiae mlh1 rad18 strain growth inhibition; at 50.0 µM; active compounds read high
In short: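 Yeast w/ defined DNA-repair lesions; compound exposure; growth vs vehicle controls → % inhibition.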

Measured: growth inhibition

N=C(N)/C=C\C(=O)O
inactive: [1] 1.65% and 2.05% | [2] -9.35% and -13.2% | [3] 4.4% and -11.1% | [4] 17.4% and 14.3% | [5] -21.4% and -33.8% | [6] -4.9% and -14.8%

O=C(O)CCSCc1ccccc1
inactive: [1] -25.6% and 8.85% | [2] 0.7% and -6.9% | [3] -23.1% and 1.55% | [4] -31% and -3.5% | [5] -31.4% and -0.2% | [6] -30.3% and -16.1%

COCc1cc(C)c(C#N)c(=O)[nH]1
inactive: [1] -2.35% and 9.35% | [2] 1.5% and 5.35% | [3] -5% and -8.7% | [4] 17.9% and -3.65% | [5] 13.3% and -7.55% | [6] -3.9% and 0.85%

CCc1ccc(N)cc1
inactive: [1] -16.4% and -3.75% | [2] -16.6% and 4.3% | [3] -23.4% and -4.25% | [4] -5.55% and -28.5% | [5] -16.5% and -11.1% | [6] -16.7% and 4.35%

O=C1c2ccccc2C(=O)c2c(O)ccc(O)c21
inactive: [1] 51.5% and 39.8% | [2] 37.2% and 11.2% | [3] 54.1% and 21.6% | [4] 24.4% and 33.8% | [5] 52% and 28.9% | [6] 50.5% and 13.8%

CC(Cc1ccccc1)NC(=O)c1ccccc1 (stereo not given)
inactive: [1] 18.2% and 5.45% | [2] 3.3% and -1.1% | [3] -19.9% and -2.25% | [4] -93.5% and -7.65% | [5] -14.9% and 2.45% | [6] 7.4% and -5.3%

Nc1ccc(C(=O)NCC(=O)O)cc1
inactive: [1] 13.4% and 10.3% | [2] 3.65% and -4.8% | [3] 3.25% and 5.05% | [4] -41.3% and 15.2% | [5] 6.75% and -3.5% | [6] 0.4% and 16.7%

O=C(O)/C=C/c1cccc(Cl)c1
inactive: [1] 14.2% and -11.2% | [2] 10.2% and -19.9% | [3] 3.25% and -12.2% | [4] -16.1% and 13.5% | [5] -6.7% and -28.2% | [6] 24.8% and 23.6%

NCC(=O)NC(Cc1ccccc1)C(=O)O (stereo not given) (H-Gly-[ξF]-OH)
inactive: [1] -28.9% and -14.6% | [2] -14.6% and -12.2% | [3] -1% and -20.6% | [4] -3.9% and -2.65% | [5] -8.25% and -10% | [6] -3.75% and -13.3%

COC(=O)C1=COC(C)C2CN3CCc4c([nH]c5cc(OC)c(OC)cc45)C3CC12 (stereo not given)
inactive: [1] 14.2% and 5.35% and -4.65% | [2] -5.4% and -5.6% and -9.7% | [3] 5.6% and 12.8% and -5.45% | [4] 6.1% and 14.9% and 10.6% | [5] 26.4% and 18.1% and -20.4% | [6] 25.6% and -54.1% and -63.4%

C=CC/C(=N\OS(=O)(=O)O)SC1OC(CO)C(O)C(O)C1O (stereo not given)
inactive: [1] 2.2% and 4.75% | [2] -30.6% and -21.5% | [3] -0.75% and -20.6% | [4] 13.4% and 7.4% | [5] -14% and -30.2% | [6] -14.9% and -10.7%

NCC1CCC(CN)CC1 (stereo not given)
inactive: [1] -23.9% and -37.9% | [2] -40.7% and -33.4% | [3] -17.6% and -24.7% | [4] -5.15% and 12.1% | [5] -28.9% and -25.8% | [6] -19.9% and -7.3%

Cc1cc(Cc2cc(C)c(O)c(C(=O)O)c2)cc(C(=O)O)c1O
inactive: [1] 0.25% and -7.15% | [2] 10.1% and -0.4% | [3] 2.35% and 0.2% | [4] -91.8% and -2.45% | [5] 27.3% and 4.85% | [6] 7.05% and -16.3%

COc1cc2c(cc1OC)CN1CCc3cc(OC)c(OC)cc3C1C2 (stereo not given)
inactive: [1] -1.3% and 16.1% | [2] -54.6% and 11.9% | [3] -28.2% and 14.3% | [4] 0.7% and 7.8% | [5] -51.4% and 17.4% | [6] -38.5% and 18.1%

O=C(O)Cc1ccc(C2CCC(O)CC2)cc1 (stereo not given)
inactive: [1] 2.75% and 8.45% | [2] -5.35% and -1.85% | [3] 3.05% and 21.2% | [4] -17.8% and -4.3% | [5] -0.15% and 5.4% | [6] 0.9% and 1%
